Cav32 inh – human Cav3.2 channel inhibition, primary screen. O95180. Cav3.2-expressing cells, Fluo-4 calcium fluorescence FDSS; active compounds read low. B-score at 10 µM. actives 4% (n = 100,000). AID 449739;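 active means single-dose well whose peak fluorescence ratio is a statistical outlier from its plate by either plate-standardised score or position-corrected B-score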
PLAP act – activates human placental alkaline phosphatase; P05187; AID 696; activation fold at 20 µM; actives 1.2% (n = 96,000); purified PLAP enzyme, luminescent substrate read-out; active compounds read high; in the data active means activation fold above about 2
PostGolgi ctrl – yeast control strain growth, post-Golgi counter-screen | efflux-deficient yeast background strain, growth absorbance A615, 16 h | actives 5% (n = 98,000) | inhibition, % at 10 µM
D1 mod – allosterically modulates the human D1 dopamine receptor; B-score at 10 µM; actives 5.9% (n = 58,000); HEK293 D1, CRE-luciferase, dopamine EC30 potentiation; actives deviate in either direction; P21728;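 active means luminescence count or its row- and column-corrected plate score outside the 99.7% band of the plate's sample wells, on either side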
PostGolgi yeast – growth inhibition of a yeast mutant, post-Golgi transport screen; post-Golgi transport phenotypic cell assay; inhibition, % at 10 µM; actives 0.9% (n = 98,000);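 further: yeast cells grown in 1536-well plates; yeast grown about 18 h at 30C before absorbance read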
DAT uptake mod – modulates human dopamine transporter uptake under cocaine. Q01959. LLC-PK1 hDAT cells, [14C]-dopamine uptake with cocaine IC80; actives deviate in either direction. B-score at 10 µM. actives 1.3% (n = 110,000). AID 449768;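 active means Z score or B-score, a plate-position-corrected score, falls beyond the plate's 99.7% confidence bounds, in either direction; inactive means both scores lie inside the 99.7% bounds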
Target sequence (Q01959 whole entry, looked up): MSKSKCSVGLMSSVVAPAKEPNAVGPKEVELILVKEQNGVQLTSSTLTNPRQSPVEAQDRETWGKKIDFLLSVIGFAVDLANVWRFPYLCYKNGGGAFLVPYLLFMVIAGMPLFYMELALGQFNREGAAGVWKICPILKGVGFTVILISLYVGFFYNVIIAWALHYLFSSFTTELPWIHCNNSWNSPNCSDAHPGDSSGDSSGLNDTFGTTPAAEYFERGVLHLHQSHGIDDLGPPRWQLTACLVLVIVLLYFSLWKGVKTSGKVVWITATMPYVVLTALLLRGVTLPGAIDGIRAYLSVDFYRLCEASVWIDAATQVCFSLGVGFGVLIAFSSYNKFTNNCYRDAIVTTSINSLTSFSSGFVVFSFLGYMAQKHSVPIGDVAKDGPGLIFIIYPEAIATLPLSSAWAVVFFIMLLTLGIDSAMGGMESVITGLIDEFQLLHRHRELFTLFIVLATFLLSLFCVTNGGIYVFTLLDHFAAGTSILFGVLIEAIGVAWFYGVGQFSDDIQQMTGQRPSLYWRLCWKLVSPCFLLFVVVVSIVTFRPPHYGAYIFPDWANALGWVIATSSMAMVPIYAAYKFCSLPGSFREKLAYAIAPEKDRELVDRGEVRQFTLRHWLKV
Numbers stand for hits; i = inactive; nt = no result shown. Most compounds without a hit are left out; they make up all but 12% or so of the library. Unless noted, no stated cut-off is given here; in the data, active means inhibition above about 30%; inactive means the rest.

SMILES	Cav32 inh	PLAP act	PostGolgi ctrl	D1 mod	PostGolgi yeast	DAT uptake mod
Clc1ccc(-n2ncc3c(NCC4CCCO4)ncnc32)cc1 (stereo not drawn)	i	i	i	-3.6	i	i
O=C(NCCSCc1ccco1)Nc1cccc(Cl)c1	-4.5	i	i	i	i	i
CN(C(=O)c1ccc(NC(=O)c2cnccn2)cc1)C1CCCCC1	nt	nt	nt	i	nt	nt
CCCNC(=O)CCC(NS(=O)(=O)c1ccc(C)cc1)C(=O)NCCC (stereo not drawn)	i	i	i	i	i	i
O=C1c2ccccc2C(=O)N1CCc1csc(-c2cccc(F)c2)n1	i	i	42	nt	i	i
O=C(NC(NNc1ccc([N+](=O)[O-])cc1)(C(F)(F)F)C(F)(F)F)c1ccc(Cl)cc1	i	i	58	nt	i	i
CCn1nc(NC(=O)c2ccncc2)c2cc3cc(C)ccc3nc21	i	nt	i	nt	i	2.2
Nc1ccc(S(=O)(=O)c2ccc(Cl)cc2)cc1	i	i	i	nt	i	-3.09
Cc1cc(-c2cc(N)n(-c3ccccc3)n2)c(C)n1C1CCCC1	i	i	i	i	i	2.1
COc1ccc(Nc2ncnc3sc(-c4ccccc4)cc23)cc1	i	i	i	nt	i	i
COc1ccccc1N1CCN(C(c2ccccc2Cl)c2nnnn2C(C)(C)C)CC1 (stereo not drawn)	-6.76	i	37.6	i	i	i
CC(=O)Nc1ccc(C(=O)Nc2ccc(S(=O)(=O)N3CCCC3)cc2)cc1	i	i	i	i	i	i
CCOc1ccccc1OCCCOc1ccc([N+](=O)[O-])cc1Cl	i	nt	38	nt	i	i
Cc1cc2oc(C(=O)NCc3ccncc3)c(C)c2cc1C	i	i	36	i	i	i
O=C(O)c1cccc(-n2cccc2/C=N/O)c1	i	i	i	i	i	i
Cc1cc(C(=O)OCC(=O)NCCCN2CCCC2=O)c2ccccc2n1	i	i	i	nt	i	i
CCc1nnc2sc(-c3cc(-c4ccccc4)nc4ccccc34)nn12	i	i	34	i	i	i
CCN(CC)S(=O)(=O)c1ccc(NC(=O)c2ccccc2N(C)S(C)(=O)=O)cc1	i	2.1	i	nt	i	i
COc1ccc(-n2c(Cc3cccn3C)nnc2SCC(=O)Nc2nccs2)cc1	-5.96	i	i	i	i	i
O=C(Nc1ccc2c(c1)OCCO2)c1ccccc1F	i	i	i	i	i	-1.8
Cc1cccc(C(C)Nc2ccc([N+](=O)[O-])cn2)c1 (stereo not drawn)	-4.3	i	i	nt	i	i
O=C1C=C(c2cccc(O)c2)CCC1	i	nt	nt	nt	nt	i
COc1ccccc1Nc1nc(N)nc(CSc2ncccn2)n1	i	i	32.1	i	i	i
CN1CCCN(C(=O)c2cc(=O)[nH]c3ccccc23)c2nc3ccccc3nc21	i	i	i	i	i	i
CCOC(=O)N1CCN(C(=O)CSCc2ccc(Cl)cc2)CC1	i	nt	36	nt	i	i
SMILES	Cav32 inh	PLAP act	PostGolgi ctrl	D1 mod	PostGolgi yeast	DAT uptake mod
O=C(NCc1ccc2c(c1)OCO2)c1ccc(COc2cccc(Cl)c2)o1	nt	i	60	i	i	nt
COc1ccc(N(CC(=O)Nc2nc3ccc(C)cc3s2)S(=O)(=O)c2c(C)nn(C)c2C)cc1	i	i	32	i	i	i
CCOc1c2c(nc3ccc(Cl)cc13)CCC2	i	i	36.2	i	i	i
C=CCSc1nccc(-c2nn(-c3ccc(C)cc3)ccc2=O)n1	i	i	34.2	nt	i	i
NS(=O)(=O)c1ccc(N2N=C(c3ccccc3)CC2c2ccc(F)cc2)cc1 (stereo not drawn)	i	i	50.2	nt	i	i
CCCc1cc(=O)[nH]c(SCC(=O)NC(=O)c2ccccc2)n1	i	i	32	i	i	i
CC(Sc1ccc(Cl)cc1)C(=O)NCc1ccc2c(c1)OCO2 (stereo not drawn)	-5.8	i	i	nt	i	i
CC(C)n1nnnc1-c1cc(Cl)cc(Cl)c1	i	i	i	nt	i	i
O=C(Nc1nnc(-c2ccc3c(c2)CCCC3)o1)c1ccccc1Cl	nt	i	i	i	88.5	i
COc1ccccc1C(=O)Nc1cc(-c2nn3c(C)nnc3s2)ccc1C	nt	nt	nt	i	nt	nt
Cc1cc2c(n1-c1ccc(Br)cc1)CC(C)(C)CC2=O	nt	i	40	nt	i	i
CN(C)CCOc1nc(-c2ccccc2)nc2c1oc1ccccc12	i	i	i	i	i	i
CS(=O)(=O)N(CC(=O)NCc1ccc2c(c1)OCO2)Cc1ccccc1	i	i	i	i	i	i
CCOc1ccc(N(CC(=O)Nc2cccc(Cl)c2)S(=O)(=O)c2c(C)noc2C)cc1	i	i	45	i	i	i
COCCSc1nnc(NC(=O)CSCc2ccccc2)s1	i	i	i	i	i	i
COc1ccc2cc(CCNC(=O)c3c(-c4ccccc4Cl)noc3C)c(=O)[nH]c2c1	nt	i	i	i	i	i
O=C(CSc1nccn1-c1ccccc1)NCc1ccc2c(c1)OCO2	i	i	i	i	i	i
Cc1ccc(NC(=O)Nc2nc(-c3ccc(C)s3)cs2)cc1	i	i	i	nt	i	i
Cc1ccc(-c2nnn(CC(=O)N(c3ccccc3)C(C(=O)NCC3CCCO3)c3ccc(Cl)cc3)n2)cc1 (stereo not drawn)	-4.65	i	i	nt	i	i
Clc1ccccc1CN(Cc1ccccc1)c1ncnc2nc[nH]c12	-3.7	i	52	i	i	i
CC(C)N(Cc1nc(-c2ccc(Cl)cc2)no1)C(=O)CCCN1C(=O)c2ccccc2C1=O	-5.01	i	40.3	i	i	i
CC(=O)Nc1ccc(S(=O)(=O)NC2(C(F)(F)F)N=C(c3ccccc3)NC2=O)cc1 (stereo not drawn)	i	i	i	nt	i	i
CCOC(=O)N1CCN(C(=O)c2cc3cc(Br)ccc3oc2=O)CC1	i	i	i	i	i	i
Cc1ccc2nc(N3CCN(C=O)CC3)nc(-c3ccccc3)c2c1	i	nt	nt	nt	nt	2.84
CCCC(=O)N=C1SC2CS(=O)(=O)CC2N1c1ccc(CC)cc1 (stereo not drawn)	nt	i	i	i	i	nt
SMILES	Cav32 inh	PLAP act	PostGolgi ctrl	D1 mod	PostGolgi yeast	DAT uptake mod
Cn1cnc2c1c(=O)n(CC(O)CO)c(=O)n2C (stereo not drawn)	i	i	i	i	i	i
CCC(C)(C)NCC(=O)Nc1ccc(OC(F)(F)F)cc1	i	i	i	nt	i	i
CCCCN(CC)C(=O)Cn1c(=O)sc2ccccc21	i	i	i	nt	i	i
Cc1cc(C)c2cc(CN(CCO)C(=O)Nc3ccc(F)cc3)c(=O)[nH]c2c1	i	i	i	nt	i	i
CSCC[C@@H](Nc1nc(-c2ccccc2)nc2c1oc1ccccc12)C(=O)O	i	i	i	i	i	i
CCN1CC(CCN2CCOCC2)C(c2ccccc2)(c2ccccc2)C1=O (stereo not drawn)	i	nt	nt	nt	nt	i
CCOC(=O)C1=C(N)n2c(s/c(=C/c3ccco3)c2=O)=C(C(=O)OC)C1c1ccco1 (stereo not drawn)	i	i	i	i	i	i
CCOc1ccc(N(CC)S(=O)(=O)c2ccc3c(c2)n(C)c(=O)c(=O)n3C)cc1	i	i	i	nt	i	i
